Records with an inconclusive call do not appear. Values without a mark were called inactive. Active and inactive are the calls of the source. The call rests on the fitted dose curve; in most records, active means well fitted cell-killing curve with a large enough effect; inconclusive means small, poorly fitted or top-dose-only effect, or effect the other way; inactive means no such curve, though single readings can be large or run the other way.
Assay: Quantitative High-Throughput drug screen in 47 multiple myeloma cell lines against the NCATS MIPE library collection: XG6_PLB cell viability assay (AID 1919865); further: nearly all actives have a fitted effect of over 40% in size
Conditions: XG6 myeloma viability, CellTiter-Glo ATP luminescence, 48 h; series mostly up to 45.8 µM; viability (% of control): at the top concentration
In short: (§1)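 MIPE 4.0 approved/investigational drugs; 500 cells/well; 48 h 37 °C humidified 5% CO2; CTG luminescence readout; DMSO = 100%, media = 0% viability.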
Potency means the concentration at half of the fitted maximal effect.

SMILES | viability (% of control) | Potency
COc1ccc(-n2nc(C(N)=O)c3c2C(=O)N(c2ccc(N4CCCCC4=O)cc2)CC3)cc1 | 108% | –
CC(O)C1C(=O)N2C(C(=O)O)=C(SC3CNC(C(=O)N(C)C)C3)C(C)C12 (stereo not given) | 82.5% | –
CNc1nccc(-c2cccnc2Oc2cc(C(=O)Nc3cccc(C(F)(F)F)c3)ccc2C)n1 | – | 2350 nM (active)
CCCCN1CCC(CNC(=O)c2c3n(c4ccccc24)CCCO3)CC1 | – | 833 nM (active)
COC(=O)C[C@](O)(CCCC(C)(C)O)C(=O)O[C@@H]1C(OC)=C[C@]23CCCN2CCc2cc4c(cc2[C@H]13)OCO4 | 122% | –
CCCCCCCCCC(=O)N[C@@H](Cc1c[nH]c2ccccc12)C(=O)N[C@H](CC(N)=O)C(=O)N[C@@H](CC(=O)O)C(=O)N[C@@H]1C(=O)NCC(=O)N[C@@H](CCCN)C(=O)N[C@@H](CC(=O)O)C(=O)N[C@H](C)C(=O)N[C@@H](CC(=O)O)C(=O)NCC(=O)N[C@H](CO)C(=O)N[C@@H]([C@@H](C)CC(=O)O)C(=O)N[C@@H](CC(=O)c2ccccc2N)C(=O)O[C@@H]1C | 83.5% | –
CC1(C)O[C@@H]2C[C@@H]3[C@H]4C[C@@H](F)C5=CC(=O)C=C[C@]5(C)[C@@]4(F)[C@@H](O)C[C@]3(C)[C@]2(C(=O)CO)O1 | 97.1% | –
C[C@]12CC[C@H](O)CC1=CCC1C2CC[C@]2(C)C(n3cnc4ccccc43)=CCC12 (stereo not given in full) | – | 14800 nM (active)
Cc1ccc(CN2CCNCC2)cc1NC(=O)CNc1ccc(F)c(F)c1 | 113% | –
Nc1cccc(-c2cc3c(Oc4cccc(O)c4)ncnc3[nH]2)c1 | – | 2090 nM (active)
NC(=O)c1c(OCc2c(F)cc(Br)cc2F)nsc1NC(=O)NCCCCN1CCCC1 | – | 7430 nM (active)
CCN(CC)CCCCNc1ncc2cc(-c3cc(OC)cc(OC)c3)c(NC(=O)NC(C)(C)C)nc2n1 | – | 5900 nM (active)
CNC(=O)CN1CCC(Oc2cc3c(Nc4cccc(Cl)c4F)ncnc3cc2OC)CC1 | 33.4% | –
Nc1ccn([C@@H]2O[C@H](CO)[C@H](O)C2(F)F)c(=O)n1 | – | 74.3 nM (active)
CC(=O)OCCN1C(=O)c2c(C)nc3ccc(S(=O)(=O)N4CCOCC4)cc3c2C1=O | 116% | –
COc1cccc(Nc2c(C(N)=O)cnc3c(C)cc(S(=O)(=O)c4cccc(C(=O)N(C)C)c4)cc23)c1 | 118% [at 23.2 µM] | –
NCC(=O)Nc1ccc(-n2nc(C(F)(F)F)cc2-c2ccc3c(ccc4ccccc43)c2)cc1 | – | 18700 nM (active)
Cc1cc(Nc2cc(CN3CCOCC3)c3nc(C)c(Cc4ccc(Cl)cc4F)n3n2)n[nH]1 | – | 13200 nM (active)
Cc1c(NC(=O)OC[C@@H]2COCCN2)cn2ncnc(Nc3ccc4c(cnn4Cc4cccc(F)c4)c3)c12 | – | 37.2 nM (active)
CC1COC2(CCN(c3nc(=O)c4cc(C(F)(F)F)cc([N+](=O)[O-])c4s3)CC2)O1 (stereo not given) | 110% | –
Cc1cn2cc(C(=O)N(C)CCO)cc(N[C@@H]3CCOc4cccc(C)c43)c2n1 | 86.5% | –
O=c1c2ccccc2nc2n1CCc1c-2[nH]c2ccccc12 | 98.6% | –
CC=CC1=C(C(=O)O)N2C(=O)[C@H](NC(=O)[C@H](N)c3ccc(O)cc3)[C@@H]2SC1 | 92.4% | –
Cc1cnc(-c2cnc(NCCNc3ccc(C#N)cn3)nc2-c2ccc(Cl)cc2Cl)[nH]1 | – | 6620 nM (active)
CC(C)(O)CCc1ccc(OCc2cc(-c3cccc(OC(F)F)c3)c3ncccc3c2)cc1 | – | 20900 nM (active)

Assay: Quantitative High-Throughput drug screen in 47 multiple myeloma cell lines against the NCATS MIPE library collection: XG1_PLB cell viability assay (AID 1919866); further: nearly all actives have a fitted effect of over 35% in size
Conditions: CellTiter-Glo ATP, 48 h; series mostly up to 45.8 µM; viability: at the top concentration
In short: as §1

SMILES | viability | Potency
COc1ccc(-n2nc(C(N)=O)c3c2C(=O)N(c2ccc(N4CCCCC4=O)cc2)CC3)cc1 | 109% | –
CC(O)C1C(=O)N2C(C(=O)O)=C(SC3CNC(C(=O)N(C)C)C3)C(C)C12 (stereo not given) | 92.2% | –
COc1cccc(-c2ccc(NC(=O)C3=C(C(=O)O)CCC3)c(F)c2)c1 | – | 4180 nM (active)
CCNC(=O)Nc1ccc2ncc(Nc3ccc(C)cc3)nc2n1 | – | 332 nM (active)
CCCCCCCCCC(=O)N[C@@H](Cc1c[nH]c2ccccc12)C(=O)N[C@H](CC(N)=O)C(=O)N[C@@H](CC(=O)O)C(=O)N[C@@H]1C(=O)NCC(=O)N[C@@H](CCCN)C(=O)N[C@@H](CC(=O)O)C(=O)N[C@H](C)C(=O)N[C@@H](CC(=O)O)C(=O)NCC(=O)N[C@H](CO)C(=O)N[C@@H]([C@@H](C)CC(=O)O)C(=O)N[C@@H](CC(=O)c2ccccc2N)C(=O)O[C@@H]1C | 105% | –
CC1(C)O[C@@H]2C[C@@H]3[C@H]4C[C@@H](F)C5=CC(=O)C=C[C@]5(C)[C@@]4(F)[C@@H](O)C[C@]3(C)[C@]2(C(=O)CO)O1 | 108% | –
CCN(CC)CCCCNc1ncc2cc(-c3cc(OC)cc(OC)c3)c(NC(=O)NC(C)(C)C)nc2n1 | – | 8330 nM (active)
CNC(=O)CN1CCC(Oc2cc3c(Nc4cccc(Cl)c4F)ncnc3cc2OC)CC1 | – | 23.5 nM (active)
Nc1ccn([C@@H]2O[C@H](CO)[C@H](O)C2(F)F)c(=O)n1 | – | 20.9 nM (active)
CC(=O)OCCN1C(=O)c2c(C)nc3ccc(S(=O)(=O)N4CCOCC4)cc3c2C1=O | 116% | –
COc1cccc(Nc2c(C(N)=O)cnc3c(C)cc(S(=O)(=O)c4cccc(C(=O)N(C)C)c4)cc23)c1 | 127% [at 23.2 µM] | –
Cc1c(Cn2c(C)nc3c(C(=O)O)cc(N4CCOCC4)cc32)cccc1C(F)(F)F | – | 743 nM (active)
Cc1cc(Nc2cc(CN3CCOCC3)c3nc(C)c(Cc4ccc(Cl)cc4F)n3n2)n[nH]1 | – | 833 nM (active)
Cc1c(NC(=O)OC[C@@H]2COCCN2)cn2ncnc(Nc3ccc4c(cnn4Cc4cccc(F)c4)c3)c12 | – | 83.3 nM (active)
Cc1cn2cc(C(=O)N(C)CCO)cc(N[C@@H]3CCOc4cccc(C)c43)c2n1 | 102% | –

From PubChem BioAssay (NCATS)
